From PubChem BioAssay AID463173 (ICCB-Longwood Screening Facility, Harvard Medical School, 2010)
The whole screen tested about 52,000 compounds, of which about 4,300 (8.3%) were called active. This is one part of a sample in which actives are shown more often than they occur. Values without a mark were called inactive. No stated cut-off is given here; in the data, active means survival mostly below about 52% (no sharp cut-off); inactive means mostly above about 56%.

Test system: DeltatarO mutant
Assay: growth inhibition of S. aureus wild type versus tarO mutant, primary screen, teichoic acid synthesis inhibitors, RN4220, OD600 (AID 463173)
Conditions: OD600, 18 h, active compounds read low, screened at 18.75 µg/mL (by protocol)

In order of rising survival:
1. O=C(Cn1nnc2sc(-c3ccccc3)cc2c1=O)Nc1cccc(C(F)(F)F)c1  40%
2. COc1ccc(/C=C/C(=O)Nc2nc(-c3cccs3)ns2)cc1OC  48%
3. Cc1ccc(Nc2c(-c3cccc(Cl)c3)nc3cccc(C)n23)cc1  49%
4. COc1ccc(-c2c3c(=O)n(C)c(=O)n(C)c3c3n2-c2ccccc2NC3c2ccco2)cc1 (centres undefined)  50%
5. Cc1ccc(C(=O)N(Cc2ccc(N(C)C)cc2)CC2CCCO2)cc1 (centres undefined)  50%
6. COc1ccccc1C1Nc2ccccc2-n2c(-c3ccccc3)c3c(=O)n(C)c(=O)n(C)c3c21 (centres undefined)  53%
7. CC(C)c1ccc(Nc2c(-c3ccccc3O)nc3cnccn23)cc1  55%
8. Cn1c(=O)n(C)c2cc(NS(=O)(=O)c3ccc(Br)cc3)c(NCc3ccccc3)cc21  57%
9. COc1ccc(Nc2c(-c3ccc(Cl)cc3)nc3cnccn23)cc1OC  58%
10. Cc1ccc(C2Nc3ccccc3-n3c(-c4ccccc4)c4c(=O)n(C)c(=O)n(C)c4c32)o1 (centres undefined)  59%
11. Cc1cccc(C)c1NC(=O)CN(Cc1ccc(Br)cc1)S(=O)(=O)c1ccccc1  60%
12. Cc1cc(=O)n2c(C(=O)Nc3ccc(Br)cc3)c(C(=O)Nc3ccccc3)sc2n1  62%
13. COc1ccc(C(=O)N(Cc2ccc(N(C)C)cc2)CC2CCCO2)cc1 (centres undefined)  63%
14. CC(=O)c1ccc(N2CCN(S(=O)(=O)c3ccc4[nH]c5c(c4c3)CCCC5)CC2)cc1  64%
15. CCCSc1nc(-c2ccc(OC)cc2)cc(-c2ccccc2OC)c1C#N  64%
16. COc1cc(-c2nc3cnccn3c2Nc2ccc(C(C)C)cc2)ccc1O  66%
17. COCCN(CCOC)c1ncnc2c1c(-c1ccccc1)cn2-c1ccc(C)c(Cl)c1  67%
18. Cc1ccc(S(=O)(=O)N2CCCc3cc(NS(=O)(=O)c4cccc(Cl)c4)ccc32)cc1  68%
19. Cc1ccc(C2Nc3cc(C)c(C)cc3-n3c(-c4ccccc4)c4c(=O)n(C)c(=O)n(C)c4c32)o1 (centres undefined)  68%
20. COc1cc(NC(=O)Nc2nnc(N3CCCCC3)s2)cc(OC)c1  68%
21. Cn1c(=O)n(C)c2cc(NS(=O)(=O)c3ccccc3)c(NCc3ccccc3)cc21  68%
22. N#CC1(Nc2ccccc2Cl)C(=O)Nc2ccccc21 (centres undefined)  69%
23. O=C(CSc1nc(=O)n(Cc2ccco2)c2c1CCC2)NCc1ccc(Cl)cc1  69%
24. Cc1ccc(Cl)cc1-n1c(=O)cc(N2CCN(c3ccc(F)cc3)CC2)[nH]c1=O  70%
25. O=C(c1ccccc1)N1CCN(Cc2ccccc2)CC1  72%
26. COc1ccc(OCC(=O)Nn2cnnc2)cc1  73%
27. Cc1ccc(S(=O)(=O)Nc2cc3c(cc2NCc2ccccc2)n(C)c(=O)n3C)cc1  73%
28. COc1ccc(-c2c3c(=O)n(C)c(=O)n(C)c3c3n2-c2ccccc2NC3c2ccccc2OC)cc1 (centres undefined)  74%
29. CCOc1ccc(NC(=O)N(Cc2c[nH]c3ccccc23)C2CCCCC2)cc1  74%
30. COc1cccc(C(c2c(O)cc(C)n(Cc3ccco3)c2=O)N2CCC(C)CC2)c1 (centres undefined)  74%
31. Cc1ccc(Cn2c(SCC(=O)C(C)(C)C)nc3ccsc3c2=O)cc1  77%
32. Cc1cccc(CCNC(=O)c2ccc3c(c2)nc2n3CCCCC2)c1  77%
33. Cn1c(=O)c2c(-c3ccccc3)n3c(c2n(C)c1=O)C(c1ccco1)Nc1ccccc1-3 (centres undefined)  77%
34. COc1ccc(N2CCN(CCCNC(=O)c3ccc4nc(N5CCCCC5)sc4c3)CC2)cc1  78%
35. COc1cc(NC(=O)N2CCC(CN3CCCC3)CC2)cc(OC)c1OC  79%
36. CCCOc1ccc(CNC(=O)C2CCN(C(=O)c3sccc3-n3cccc3)CC2)cc1  79%
37. CCOc1ccc(NC(=O)N(Cc2c[nH]c3ccccc23)C2CCCCCC2)cc1  79%
38. Cc1ccccc1C(=O)n1nc(-c2ccco2)nc1NCc1ccc(Cl)cc1  80%
39. Cc1cc2c(cc1C)-n1c(-c3ccccc3)c3c(=O)n(C)c(=O)n(C)c3c1C(c1ccco1)N2 (centres undefined)  80%
40. COc1ccc(-c2nc3ccccc3n3c(-c4ccccc4)c4c(=O)n(C)c(=O)n(C)c4c23)cc1  80%
41. C=CCn1c(=O)[nH]c2c1c(=O)n(C)c(=O)n2C  80%
42. Cc1cc2ncn(S(=O)(=O)c3ccc(S(=O)(=O)NCC4CCCO4)cc3)c2cc1C (centres undefined)  82%
43. CCOc1ccc(-c2cc3c(=O)n(CC(=O)NCc4ccccc4)ccn3n2)cc1  83%
44. CN(C)c1ccc(-c2nc3cnccn3c2Nc2cccc(C(F)(F)F)c2)cc1  83%
45. CCOc1ccc2c(c1)c(=O)c(C(=O)c1ccccc1)cn2Cc1ccccc1F  83%
46. COc1ccc(Cl)cc1NC(=O)Cn1cc(S(=O)(=O)Cc2cccc(Cl)c2)c2ccccc21  83%
47. CCN1CCN(Cc2nc3cc(NC(=O)c4cc(OC)c(OC)c(OC)c4)ccc3n2CC)CC1  84%
48. O=C(Cn1c(=O)oc2cc(S(=O)(=O)N3CCCCCC3)ccc21)Nc1ccc(F)cc1F  84%
49. CCc1ccc(NC(=O)N(Cc2c[nH]c3ccccc23)C2CCCCC2)cc1  84%
50. CCCCN(CC)CCNC(=O)Cn1cc2c(n1)-c1c(oc(C(=O)N3CCCC3)c1C)CC2  85%
51. O=c1c2ccccc2n(Cc2c(F)cccc2Cl)c(=O)n1CCc1ccccc1  85%
52. Cc1oc2ncn(CC(C)C)c(=O)c2c1C(=O)NCCCN1CCCCC1C (centres undefined)  87%
53. CC(C)n1cc2c(c1-c1ccccc1Cl)c(=O)n(C)c(=O)n2C  89%
54. Cc1ccc(NC(=O)Nc2cn(C)c(=O)c3ccccc23)c(Cl)c1  89%
55. O=C(Cc1ccc(Cl)cc1)NCCN1CCOCC1  91%
56. Cc1ccc(Cl)cc1-n1c(=O)cc(N2CCN(c3ccccc3)CC2)[nH]c1=O  92%
57. COc1ccc(N2CCN(C(=O)COCc3cc(-c4ccc5c(c4)OCO5)on3)CC2)cc1  92%
58. CCOc1ccccc1N(CC)C(=O)Nc1cn(C)c(=O)c2ccccc12  94%
59. Cc1cccc(C)c1Nc1c(-c2ccccc2Cl)nc2cnccn12  97%
60. O=C(/C=N/O)NCCN1CCCCC1  98%
61. CCOc1ccc(/C=C/c2nc(C#N)c(N(C)C)o2)cc1  102%
62. COC(=O)c1cc2occc2n1Cc1nc(-c2ccccc2F)oc1C  102%
63. Cc1ccc(Nc2c(-c3ccncc3)nc3ccc(C)cn23)cc1  102%
64. COc1ccc(C2(NC(=O)c3ccc(Cn4cc(Cl)cn4)o3)CCCCC2)cc1  102%
65. CCc1ccc(NC(=O)N(Cc2c[nH]c3ccccc23)C2CCCCCC2)cc1  102%
66. CN(C)c1ccc(-c2cc(-c3ccccc3)c(C#N)c(N)n2)cc1  105%
67. Cc1ccc[n+](CC(=O)c2cccs2)c1  106%
68. Cn1c(=O)c2c(nc(Oc3ccc(C#N)cc3)n2Cc2ccc(Cl)cc2Cl)n(C)c1=O  106%
69. Cn1c(=O)n(C)c2cc(NS(=O)(=O)c3ccc(Cl)cc3)c(NCc3ccccc3)cc21  117%
70. Cc1ccc(CCNC(=O)c2c(C)oc3ncn(CC(C)C)c(=O)c23)cc1  119%
71. CCOc1ccccc1NC(=O)C(CC)Sc1nc2ccncc2[nH]1 (centres undefined)  122%
72. CC1=C(C(=O)Nc2ccc(C)cc2C)C(c2ccc(O)cc2)n2nc(SCC(=O)c3ccc(C)cc3)nc2N1 (centres undefined)  125%

With `O=C(NCCCN1CCCCC1)c1ccc2c(c1)sc1nc(-c3ccc(F)cc3)cn12` the survival was 53% (active).
`Cc1ccc(-n2c(=O)cc(N3CCN(c4ccccc4Cl)CC3)[nH]c2=O)cc1` was tested, and the survival was 25% (active).
`Oc1ccccc1-c1nc2cnccn2c1Nc1ccc(Cl)cc1` was tested, and the survival was 15% (active).
`CC(C)c1ccc(Nc2c(-c3ccc(N(C)C)cc3)nc3cnccn23)cc1` was tested, and the survival was 43% (active).
For `Cc1ccc(Nc2c(-c3ccc(C)cc3)nc3cnccn23)cc1`, the survival was 35% (active).
With `COc1ccccc1-c1cc(-c2ccc(O)cc2)nc(N)c1C#N` the survival was 12% (active).
In the case of `COc1ccc(O)c(C2Nc3ccccc3-n3c(-c4ccccc4)c4c(=O)n(C)c(=O)n(C)c4c32)c1` (centres undefined), the survival was 3% (active).
With `Cn1c(=O)c2c(-c3ccccc3)n3c(c2n(C)c1=O)C(c1cc(Cl)ccc1O)Nc1ccccc1-3` (centres undefined) the survival was 1% (active).
In the case of `COc1ccc(-c2c3c(=O)n(C)c(=O)n(C)c3c3n2-c2ccccc2NC3c2ccc(O)cc2O)cc1` (centres undefined), the survival was 0% (active).
For `Cc1ccc(-c2c3c(=O)n(C)c(=O)n(C)c3c3n2-c2ccccc2NC3c2ccc(C)cc2O)cc1` (centres undefined), the survival was 2% (active).
In the case of `Cn1c(=O)c2c([nH]c(=O)n2Cc2ccc(Cl)cc2Cl)n(C)c1=O`, the survival was 42% (active).
With `CN(C(=O)Nc1cn(C)c(=O)c2ccccc12)c1ccccc1` the survival was -5% (active).
For `CCc1ccc(NC(=O)N(Cc2cn(CC)c3ccccc23)C2CCCCC2)cc1`, the survival was -13% (active).
With `CCOc1ccc(NC(=O)N(Cc2cn(CC)c3ccccc23)C2CCCCCC2)cc1` the survival was -12% (active).
For `COc1cc(C(=O)N(Cc2ccc(N(C)C)cc2)CC2CCCO2)cc(OC)c1OC` (centres undefined), the survival was 47% (active).
For `CC(C)c1ccc(S(=O)(=O)Nc2cc3c(cc2NCc2ccccc2)n(C)c(=O)n3C)cc1`, the survival was 39% (active).
With `Cn1c(=O)n(C)c2cc(NS(=O)(=O)c3ccc(C(C)(C)C)cc3)c(NCc3ccccc3)cc21` the survival was 43% (active).
